Source: PubChem BioAssay (Sanford-Burnham Center for Chemical Genomics)
CYP2C9 inh = human CYP2C9 inhibition; inhibition, % at 5 µM; 20% of 96,000 active; P11712; CYP2C9 Supersomes, luciferin-H conversion, luminescence;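 active = blocking of liver enzyme CYP2C9 beyond about 50% at 5 µM, limit read from the data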
CYP2C19 inhib = human CYP2C19 inhibition. AID 778. P33261. inhibition, % at 5 µM. CYP2C19 Supersomes, luciferin-H EGE luminescence, 30 min. 21% of 96,000 active;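 active = CYP2C19 inhibition above a set limit at 5 µM in the primary screen, cut at about 50% in these data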
Target sequence (P33261 whole entry, looked up): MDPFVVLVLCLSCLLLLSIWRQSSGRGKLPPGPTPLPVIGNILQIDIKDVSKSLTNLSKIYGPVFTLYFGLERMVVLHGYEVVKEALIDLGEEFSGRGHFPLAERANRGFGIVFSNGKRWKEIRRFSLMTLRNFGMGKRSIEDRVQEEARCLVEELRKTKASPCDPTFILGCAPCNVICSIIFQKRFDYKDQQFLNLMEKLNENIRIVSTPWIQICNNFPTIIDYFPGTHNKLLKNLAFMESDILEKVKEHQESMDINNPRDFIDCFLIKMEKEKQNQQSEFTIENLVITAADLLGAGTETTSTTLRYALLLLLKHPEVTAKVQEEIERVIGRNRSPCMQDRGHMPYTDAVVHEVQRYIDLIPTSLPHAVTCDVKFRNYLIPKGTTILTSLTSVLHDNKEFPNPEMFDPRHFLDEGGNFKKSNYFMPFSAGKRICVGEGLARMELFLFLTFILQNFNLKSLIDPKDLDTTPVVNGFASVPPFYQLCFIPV
CYP2C9 act = CYP2C9 (human) activation. 1.4% of 96,000 active. P11712. recombinant CYP2C9, luciferin-H conversion, luminescence; stronger effect = higher value; factor 1 = untreated enzyme, 0 = blocked. AID 1024. activation factor at 5 µM;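 active = activation factor of 2 or more for CYP2C9 at a 5 µM dose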
CYP2C19 act = increases human CYP2C19 enzyme activity | P33261 | recombinant CYP2C19, luciferin-H EGE luminescence; stronger effect = higher value; 0 = fully inhibited enzyme, 1 = untreated enzyme | activation factor at 5 µM | 96,000 tested, under 10 active | AID 1025;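 active = activation factor of at least 2 at 5 µM in the primary screen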
PLAP activator = human PLAP activation; 1.2% of 96,000 active; P05187; activation fold at 20 µM; purified PLAP enzyme, luminescent substrate read-out; stronger effect = higher value; in the data active = activation fold above about 2
Hits are given with their value; n = inactive. An excerpt weighted towards active compounds, which were near 31% of everything screened.

SMILES	CYP2C9 inh	CYP2C19 inhib	CYP2C9 act	CYP2C19 act	PLAP activator
COc1ccc(Cn2c(O)c(C=NCCCn3ccnc3)c(=O)[nH]c2=O)cc1	63	n	n	n	n
COc1cccc(N2C(=O)NC(=O)C3(Cc4cc(C)ccc4N(C)C3)C2=O)c1 (centres undefined)	84	n	n	n	n
COc1cc(CN2C(=O)NC(=O)C3(Cc4cc(C)ccc4N(C)C3)C2=O)cc(OC)c1 (centres undefined)	n	n	n	n	n
COc1ccc(CNCC(=O)N2CCC3(CC2)OCCO3)cc1	n	n	n	n	n
Oc1c(Br)cc(Br)cc1CN1CCN(Cc2ccccc2)CC1	n	74	n	n	2
CCOC(=O)c1cc(C)n(CCc2cnc[nH]2)c1C	99	100	n	n	2.4
O=C(Cc1ccccc1)N1CCN(C/C=C/c2ccccc2)CC1	n	n	n	n	n
CCOC(=O)N(CC)c1ccc(C(O)(C(=O)OCC)C(F)(F)F)cc1 (centres undefined)	77	58	n	n	n
Cc1ccc(Cn2nnnc2CN2CCC(n3nnc4cc(C(F)(F)F)ccc43)CC2)cc1	73	n	n	n	n
O=C(CCN1C(=O)COc2ccccc21)N1CCC2(CC1)OCCO2	n	87	n	n	n
O=c1cccc2n1CC1CC2CN(Cc2c(F)cccc2Cl)C1 (centres undefined)	55	99	n	n	n
Cc1cc(OCC(=O)NC2CCS(=O)(=O)C2)c2c3c(c(=O)oc2c1)CCC3 (centres undefined)	n	n	n	n	n
Cc1cc(C)c(C2=NOC(O)(C(F)(F)F)C2)c(=O)[nH]1 (centres undefined)	n	n	n	n	n
O=C1NC(=O)C2(Cc3c(nc4ccccn4c3=O)N3CCCCCC32)C(=O)N1Cc1ccccc1 (centres undefined)	89	73	n	n	n
CC12CCCCC1=[N+]([O-])CN2O (centres undefined)	n	n	n	n	n
CCCC(C)C1(CC)C(=O)NC(=Nc2ccc(F)cc2)NC1=O (centres undefined)	58	n	n	n	n
COc1ccc(CCNCc2ccc(F)cc2)cc1OC	n	52	n	n	n
CN1C(=O)N(C)C(=O)C2(Cc3c(nc4ccccn4c3=O)N3CCC(Cc4ccccc4)CC32)C1=O (centres undefined)	n	n	n	n	n
CC1=CC(=C2C(=O)NC(=S)NC2=O)C=C(C(F)(F)F)N1C	n	n	n	n	n
C=COCCn1c(C)c(C(=O)OCC)c2cc(O)ccc21	71	85	n	n	n
COc1ccc(C2NCc3ccccc3-n3cccc32)cc1 (centres undefined)	n	n	n	n	n
O=C(CN1C(=O)CCSc2ccccc21)N1CCC2(CC1)OCCO2	n	n	n	n	n
Cc1nc2sccc2c(=O)n1-c1ccccc1Cl	n	63	n	n	n
C=CCn1c(O)c(C(CC)=NC2CC2)c(=O)[nH]c1=O	n	n	n	n	n
COc1ccc(OC)c(N2C(=O)NC(=O)C3(Cc4cc(C)ccc4N(C)C3)C2=O)c1 (centres undefined)	80	n	n	n	n
SMILES	CYP2C9 inh	CYP2C19 inhib	CYP2C9 act	CYP2C19 act	PLAP activator
Cc1cccc(CSc2nc3c(cc2C#N)CN(C)CC3)c1	n	70	n	n	n
CC(C)(C)c1ccc(O)c(CN2CCN(c3ccccc3)CC2)c1	n	n	n	n	n
CCCCCCn1c(N)c(C(=O)NCCN2CCOCC2)c2nc3ccccc3nc21	n	54	n	n	n
CN(Cc1ccccc1)C(=C(Cl)Cl)/C(=C1/NCCN1Cc1ccc(Cl)nc1)[N+](=O)[O-]	n	93	n	n	n
O=C(CCN1CCOCC1)NCC(=O)Nc1ccc(Br)cc1C(=O)c1ccccc1	n	n	n	n	n
COC(=O)C(O)(c1ccc(N(C)C(=O)OC(C)C)cc1)C(F)(F)F (centres undefined)	n	n	n	n	n
CC(=O)c1ccc(OC(NC(=O)c2ccco2)C(Cl)(Cl)Cl)cc1 (centres undefined)	n	n	n	n	n
Cc1c(C(=O)N2CCC3(CC2)OCCO3)oc2ccccc12	n	98	n	n	n
O=C(Nc1ccc(Cl)cc1)Nc1nccs1	n	n	n	n	n
CC(C(=O)Nc1ccc(Br)cc1C(=O)c1ccccc1)N1CCOCC1 (centres undefined)	55	61	n	n	n
O=C(Cc1ccccc1)Oc1ccccc1N1C(=O)CCC1=O	n	n	n	n	n
CCOC(=O)c1c(C)[nH]c(C(=O)C(Cc2ccccc2)N(C)C)c1C (centres undefined)	84	n	n	n	n
O=C(Nc1ccc(F)cc1F)c1cccnc1Oc1cccc(C(F)(F)F)c1	n	n	n	n	n
ClC1=CCC2CN(CCN3CCCCC3)CC2C1 (centres undefined)	n	n	n	n	n
CC(C)CCP(=O)(O)c1ccccc1	n	n	n	n	n
CCOc1ccc(-n2c(O)c(C=NCCCn3ccnc3)c(=O)[nH]c2=O)cc1	n	n	n	n	n
CC(C)C1(C)N=C(c2ncccc2C(=O)O)NC1=O (centres undefined)	n	n	n	n	n
O=C(c1ccncc1)C12CN3CN(CN(C3)C1)C2	n	n	n	n	n
COc1cc(C2SCC(=O)Nc3c2c(=O)[nH]n3C2CCCCCC2)cc(OC)c1OC (centres undefined)	n	n	n	n	n
O=C(Cc1ccccc1)Oc1ccc(N2C(=O)CCC2=O)cc1	n	n	n	n	n
Fc1ccc(CCNCc2cccc(Cl)c2)cc1	n	92	n	n	n
CC(C)(C)C(O)C(Oc1ccc(Cl)cc1)n1cncn1 (centres undefined)	58	95	n	n	n
C[C@H]1CCCC(=O)CCC/C=C/c2cc(O)cc(O)c2C(=O)O1	90	88	n	n	n
COC(=O)c1c(C)[nH]c(C(=O)C(Cc2ccccc2)N(C)C)c1C (centres undefined)	92	92	n	n	n
COc1ccc(C2C(C(=O)N3CCC4(CC3)OCCO4)CC(=O)N2c2ccc(OC)cc2)cc1 (centres undefined)	n	61	n	n	n
SMILES	CYP2C9 inh	CYP2C19 inhib	CYP2C9 act	CYP2C19 act	PLAP activator
O=C(NC(Oc1ccccc1)C(Cl)(Cl)Cl)c1ccccc1 (centres undefined)	n	n	n	n	n
CCCC(=O)NC(Oc1ccccc1Cl)C(Cl)(Cl)Cl (centres undefined)	59	80	n	n	n
CCOC(=O)C(O)(c1ccc(N(CC)C(=O)OC)cc1)C(F)(F)F (centres undefined)	69	64	n	n	n
CNP(=S)(NC)OCCOc1ccc(OC)cc1	n	84	n	n	n
O=P(N1CCCCC1)(N1CCCCC1)C(Cl)(Cl)Cl	n	n	n	n	n
Cc1ccccc1-c1nc(CS(=O)CC(=O)N2CCC3(CC2)OCCO3)c(C)o1 (centres undefined)	n	n	n	n	n
O=P(O)(O)COc1ccccc1O	n	n	n	n	n
CN1CCN(c2ccc(C(N)=O)cc2N)CC1	n	n	n	n	n
COc1ccc(Br)cc1CN1CCN(C(=O)Cc2ccccc2)CC1	81	88	n	n	n
